Measured values taken from the supplement of paper PMC10849652.
The full data set covers some 8,800 targets. This sample favours those with a hit. About 0.5% of all pairs of compound and target were hits. A number with no mark means an inactive call.

What was measured:
Test in all cases: log2 fold change, soluble protein after heating vs DMSO (PISA); higher = thermal stabilisation; K562 lysate, 10 uM; active = over 0.2 and 3.5 SD of the protein, either way, in both replicates (recomputed)
nilotinib = compound: Cc1cn(-c2cc(NC(=O)c3ccc(C)c(Nc4nccc(-c5cccnc5)n4)c3)cc(C(F)(F)F)c2)cn1 [nilotinib]
In short: (§1)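 K562 pellets were dounce-homogenised in PBS pH 7.4 containing 1 mM MgCl2, and the crude extract, at 1 mg/mL protein, was exposed to 10 μM compound for 30 min. Aliquots were heated for 3 min across 48°C-58°C, pooled, brought to 0.5% NP-40 at 4°C and spun at 21,000xg for 90 min, with the supernatant taken as soluble protein. TMTpro 16plex LC-MS/MS with equalised channel sums quantified that protein. Values are log-two fold changes in thermal stability relative to solvent controls, taken from duplicates.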

[1] = compound: Cc1nc(Nc2n[nH]c3c2CN(C(=O)N[C@H](CN(C)C)c2ccccc2)C3(C)C)c2sccc2n1
In short: as §1

dasatinib = compound: Cc1nc(Nc2ncc(C(=O)Nc3c(C)cccc3Cl)s2)cc(N2CCN(CCO)CC2)n1 [dasatinib]
In short: as §1

[2] = compound: Cc1ncc(-c2ccnc(Nc3ccc(S(C)(=O)=O)cc3)n2)n1C(C)C
In short: as §1

[3] = compound: Cn1cc(-c2ccc3c(c2)CCN3C(=O)Cc2cccc(C(F)(F)F)c2)c2c(N)ncnc21
In short: as §1

quisinostat = compound: Cn1cc(CNCC2CCN(c3ncc(C(=O)NO)cn3)CC2)c2ccccc21 [quisinostat]
In short: as §1

tipifarnib = compound: Cn1cncc1[C@@](N)(c1ccc(Cl)cc1)c1ccc2c(c1)c(-c1cccc(Cl)c1)cc(=O)n2C [tipifarnib]
In short: as §1

[4] = compound: NC(=O)Nc1cc(-c2cccc(F)c2)sc1C(=O)N[C@H]1CCCNC1
In short: as §1

[5] = compound: NC(=O)c1cnc(N[C@@H]2CCCC[C@@H]2N)nc1Nc1cccc(-n2nccn2)c1
In short: as §1

[6] = compound: NC1(c2ccc(-c3nc4ccn5c(=O)[nH]nc5c4cc3-c3ccccc3)cc2)CCC1
In short: as §1

UniProt Q9NVH2, sequence (Q9NVH2 whole entry, looked up): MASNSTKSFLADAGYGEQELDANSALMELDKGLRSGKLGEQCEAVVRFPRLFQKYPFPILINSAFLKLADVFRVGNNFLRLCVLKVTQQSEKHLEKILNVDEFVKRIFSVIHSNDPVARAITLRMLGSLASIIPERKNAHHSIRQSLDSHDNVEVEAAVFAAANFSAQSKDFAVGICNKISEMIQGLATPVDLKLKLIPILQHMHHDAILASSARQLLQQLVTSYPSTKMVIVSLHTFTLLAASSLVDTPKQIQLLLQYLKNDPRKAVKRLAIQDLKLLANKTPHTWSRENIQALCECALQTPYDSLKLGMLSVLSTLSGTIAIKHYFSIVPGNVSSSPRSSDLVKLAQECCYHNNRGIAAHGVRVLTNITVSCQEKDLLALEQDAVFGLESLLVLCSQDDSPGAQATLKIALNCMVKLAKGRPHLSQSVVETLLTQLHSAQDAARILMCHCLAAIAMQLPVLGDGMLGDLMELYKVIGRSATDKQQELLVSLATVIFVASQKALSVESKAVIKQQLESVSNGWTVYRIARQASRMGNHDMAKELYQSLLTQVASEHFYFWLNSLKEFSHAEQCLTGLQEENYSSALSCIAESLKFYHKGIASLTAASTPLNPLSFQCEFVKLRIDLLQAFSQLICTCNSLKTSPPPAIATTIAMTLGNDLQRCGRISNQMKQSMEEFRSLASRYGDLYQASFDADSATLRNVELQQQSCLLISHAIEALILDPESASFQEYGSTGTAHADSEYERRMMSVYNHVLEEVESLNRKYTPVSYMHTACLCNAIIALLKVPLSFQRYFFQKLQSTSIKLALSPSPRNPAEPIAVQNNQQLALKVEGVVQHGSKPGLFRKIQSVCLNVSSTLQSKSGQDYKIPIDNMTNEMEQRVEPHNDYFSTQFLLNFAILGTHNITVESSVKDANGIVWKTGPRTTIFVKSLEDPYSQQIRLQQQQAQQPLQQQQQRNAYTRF
UniProt Q9H4A5, sequence (Q9H4A5 whole entry, looked up): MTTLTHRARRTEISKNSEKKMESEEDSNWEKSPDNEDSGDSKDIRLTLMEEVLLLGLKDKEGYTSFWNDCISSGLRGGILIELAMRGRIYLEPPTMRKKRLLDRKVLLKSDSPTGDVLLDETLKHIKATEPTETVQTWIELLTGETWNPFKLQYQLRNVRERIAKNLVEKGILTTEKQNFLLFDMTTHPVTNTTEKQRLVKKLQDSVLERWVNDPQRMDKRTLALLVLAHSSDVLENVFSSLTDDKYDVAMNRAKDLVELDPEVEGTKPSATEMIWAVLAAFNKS
UniProt Q8IY47, sequence (Q8IY47 whole entry, looked up): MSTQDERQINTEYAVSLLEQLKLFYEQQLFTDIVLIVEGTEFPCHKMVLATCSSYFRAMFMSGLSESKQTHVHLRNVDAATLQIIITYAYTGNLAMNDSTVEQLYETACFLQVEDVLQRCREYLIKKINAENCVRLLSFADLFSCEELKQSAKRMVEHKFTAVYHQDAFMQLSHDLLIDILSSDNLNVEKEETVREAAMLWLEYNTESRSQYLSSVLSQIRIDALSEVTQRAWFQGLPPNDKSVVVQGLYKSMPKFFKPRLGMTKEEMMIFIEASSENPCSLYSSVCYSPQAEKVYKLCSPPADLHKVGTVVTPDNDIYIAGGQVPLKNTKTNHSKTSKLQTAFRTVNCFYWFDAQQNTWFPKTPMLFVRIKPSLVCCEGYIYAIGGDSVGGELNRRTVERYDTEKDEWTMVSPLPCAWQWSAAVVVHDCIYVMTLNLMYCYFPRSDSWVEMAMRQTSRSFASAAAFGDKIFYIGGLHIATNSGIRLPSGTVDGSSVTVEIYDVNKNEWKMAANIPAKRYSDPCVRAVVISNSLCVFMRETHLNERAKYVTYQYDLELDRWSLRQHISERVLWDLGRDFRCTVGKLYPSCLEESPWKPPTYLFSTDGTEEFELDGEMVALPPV
UniProt Q75QN2, sequence (Q75QN2 whole entry, looked up): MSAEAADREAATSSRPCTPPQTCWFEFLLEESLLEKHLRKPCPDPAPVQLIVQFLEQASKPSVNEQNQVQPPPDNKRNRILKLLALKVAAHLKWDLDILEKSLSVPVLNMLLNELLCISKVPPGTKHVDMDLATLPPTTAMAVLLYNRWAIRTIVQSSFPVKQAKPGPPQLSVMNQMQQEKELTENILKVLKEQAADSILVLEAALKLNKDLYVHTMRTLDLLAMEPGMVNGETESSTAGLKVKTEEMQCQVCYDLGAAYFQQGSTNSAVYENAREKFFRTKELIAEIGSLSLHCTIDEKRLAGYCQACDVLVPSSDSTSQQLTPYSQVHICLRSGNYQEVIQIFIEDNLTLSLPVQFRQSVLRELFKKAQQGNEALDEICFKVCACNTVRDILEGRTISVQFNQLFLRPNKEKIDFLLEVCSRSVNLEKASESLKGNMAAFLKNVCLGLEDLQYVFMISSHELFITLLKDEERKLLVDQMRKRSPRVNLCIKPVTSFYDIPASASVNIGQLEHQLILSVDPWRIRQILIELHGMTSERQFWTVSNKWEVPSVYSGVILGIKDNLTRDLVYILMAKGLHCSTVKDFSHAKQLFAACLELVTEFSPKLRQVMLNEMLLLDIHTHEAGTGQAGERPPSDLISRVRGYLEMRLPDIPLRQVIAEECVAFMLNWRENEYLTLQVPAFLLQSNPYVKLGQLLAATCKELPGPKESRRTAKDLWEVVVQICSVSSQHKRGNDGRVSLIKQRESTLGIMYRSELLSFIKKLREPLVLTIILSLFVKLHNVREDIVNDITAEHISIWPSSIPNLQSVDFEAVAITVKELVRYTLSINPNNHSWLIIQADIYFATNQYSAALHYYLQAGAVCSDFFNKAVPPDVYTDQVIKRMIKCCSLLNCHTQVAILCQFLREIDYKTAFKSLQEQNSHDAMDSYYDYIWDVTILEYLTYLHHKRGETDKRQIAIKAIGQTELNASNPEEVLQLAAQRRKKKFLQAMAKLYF
UniProt Q9UBN7, sequence (Q9UBN7 whole entry, looked up): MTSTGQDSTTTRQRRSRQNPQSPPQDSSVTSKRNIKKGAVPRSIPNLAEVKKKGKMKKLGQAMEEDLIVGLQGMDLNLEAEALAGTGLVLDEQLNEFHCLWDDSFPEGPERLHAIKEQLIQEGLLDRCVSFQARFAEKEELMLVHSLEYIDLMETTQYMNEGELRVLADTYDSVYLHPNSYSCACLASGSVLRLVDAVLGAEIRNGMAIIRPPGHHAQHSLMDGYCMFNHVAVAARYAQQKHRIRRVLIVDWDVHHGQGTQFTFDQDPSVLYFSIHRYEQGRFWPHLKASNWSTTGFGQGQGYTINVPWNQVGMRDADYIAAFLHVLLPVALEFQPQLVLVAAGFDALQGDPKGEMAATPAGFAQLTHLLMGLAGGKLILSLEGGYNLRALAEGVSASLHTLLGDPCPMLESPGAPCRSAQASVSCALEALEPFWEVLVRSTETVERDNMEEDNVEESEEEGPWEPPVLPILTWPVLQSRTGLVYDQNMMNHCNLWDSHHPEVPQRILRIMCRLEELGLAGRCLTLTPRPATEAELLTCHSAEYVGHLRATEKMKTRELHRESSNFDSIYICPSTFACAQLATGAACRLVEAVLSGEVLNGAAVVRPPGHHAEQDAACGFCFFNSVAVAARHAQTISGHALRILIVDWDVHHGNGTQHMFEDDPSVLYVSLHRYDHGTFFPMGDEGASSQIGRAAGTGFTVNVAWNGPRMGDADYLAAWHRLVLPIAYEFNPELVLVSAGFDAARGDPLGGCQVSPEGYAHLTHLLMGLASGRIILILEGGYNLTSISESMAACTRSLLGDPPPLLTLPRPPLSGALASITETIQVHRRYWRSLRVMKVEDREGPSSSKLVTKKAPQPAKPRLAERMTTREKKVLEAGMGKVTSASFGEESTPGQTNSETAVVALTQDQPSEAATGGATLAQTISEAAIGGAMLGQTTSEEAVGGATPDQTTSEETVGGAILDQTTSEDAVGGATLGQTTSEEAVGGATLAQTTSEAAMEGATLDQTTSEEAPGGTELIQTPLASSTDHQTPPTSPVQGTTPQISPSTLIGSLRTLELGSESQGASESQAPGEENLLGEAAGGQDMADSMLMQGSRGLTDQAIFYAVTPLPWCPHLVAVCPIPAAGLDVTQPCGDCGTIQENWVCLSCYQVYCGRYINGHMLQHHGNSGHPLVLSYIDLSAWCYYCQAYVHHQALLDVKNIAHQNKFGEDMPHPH
UniProt Q9NVX0, sequence (Q9NVX0 whole entry, looked up): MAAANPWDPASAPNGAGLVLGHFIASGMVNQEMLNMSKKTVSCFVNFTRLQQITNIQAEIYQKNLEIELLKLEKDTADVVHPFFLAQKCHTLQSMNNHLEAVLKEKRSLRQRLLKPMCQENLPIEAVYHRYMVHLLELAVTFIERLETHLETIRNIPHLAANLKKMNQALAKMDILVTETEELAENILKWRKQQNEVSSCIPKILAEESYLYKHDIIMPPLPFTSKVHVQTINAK
UniProt P09429, sequence (P09429 whole entry, looked up): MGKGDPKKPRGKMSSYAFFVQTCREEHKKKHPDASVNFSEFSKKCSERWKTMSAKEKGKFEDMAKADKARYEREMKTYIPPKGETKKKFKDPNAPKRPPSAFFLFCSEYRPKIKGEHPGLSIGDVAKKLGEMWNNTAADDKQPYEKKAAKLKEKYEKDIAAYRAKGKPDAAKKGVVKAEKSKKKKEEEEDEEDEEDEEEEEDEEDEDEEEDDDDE
UniProt P35914, sequence (P35914 whole entry, looked up): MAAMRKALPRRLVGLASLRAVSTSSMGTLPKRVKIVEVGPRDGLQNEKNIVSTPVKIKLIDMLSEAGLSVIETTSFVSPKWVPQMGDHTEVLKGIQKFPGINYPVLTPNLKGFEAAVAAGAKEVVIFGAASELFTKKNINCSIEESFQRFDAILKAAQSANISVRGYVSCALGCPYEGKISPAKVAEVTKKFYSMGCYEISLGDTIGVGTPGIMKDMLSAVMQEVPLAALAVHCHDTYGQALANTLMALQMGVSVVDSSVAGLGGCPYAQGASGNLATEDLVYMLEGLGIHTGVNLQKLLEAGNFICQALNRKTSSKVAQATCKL

Row | Target | log2 fold change (nilotinib) | log2 fold change [1] | log2 fold change (dasatinib) | log2 fold change [2] | log2 fold change [3] | log2 fold change (quisinostat) | log2 fold change (tipifarnib) | log2 fold change [4] | log2 fold change [5] | log2 fold change [6]
1 | HAUS2 (UniProt Q9NVX0) | 0.036 | -0.033 | -0.028 | 0.069 | 0.05 | -0.04 | -0.034 | -0.014 | -0.094 | 0.037
2 | GOLPH3L (UniProt Q9H4A5) | -0.045 | 0.033 | 0 | -0.006 | 0.01 | -0.026 | 0.018 | 0.094 | 0.013 | -0.039
3 | HNRNPUL2 (UniProt Q1KMD3) | -0.037 | 0.02 | 0.002 | 0.009 | -0.005 | -0.046 | 0.008 | 0 | 0.004 | -0.008
4 | GSK3A (UniProt P49840) | 0.026 | 0.425 | 0.021 | 0.562 (active) | 0.048 | -0.009 | -0.008 | -0.024 | 0.099 | -0.006
5 | GRK2 (UniProt P25098) | 0.001 | 0.393 (active) | -0.058 | 0.01 | 0 | 0.034 | -0.001 | 0.397 (active) | 0.043 | -0.027
6 | HDAC3 (UniProt O15379) | -0.079 | -0.019 | 0.04 | -0.026 | 0.007 | -0.004 | -0.102 | 0.038 | -0.004 | -0.049
7 | IRAK4 (UniProt Q9NWZ3) | -0.115 | 0.065 | 0.051 | -0.012 | 0.023 | -0.066 | -0.044 | 0.413 (active) | 0.028 | 0
8 | HMGB2 (UniProt P26583) | 0.045 | -0.042 | 0.057 | 0.077 | 0.018 | 0.065 | 0.033 | -0.014 | -0.018 | 0
9 | IGFBP4 (UniProt P22692) | 0.005 | -0.01 | 0.085 | -0.053 | -0.022 | -0.049 | 0.119 | -0.021 | 0.293 | -0.026
10 | KBTBD2 (UniProt Q8IY47) | 0.014 | -0.005 | 0.012 | 0.006 | 0.028 | -0.178 | -0.018 | 0.007 | 0.009 | -0.202
11 | HMGCL (UniProt P35914) | 0.011 | -0.041 | 0.029 | 0.023 | 0.02 | -0.017 | -0.013 | 0.018 | -0.033 | 0.015
12 | IMPACT (UniProt Q9P2X3) | 0.087 | -0.066 | 0.013 | -0.687 (active) | 0.04 | -0.103 | -0.13 | 0.11 | 0.071 | 0.087
13 | IMMT (UniProt C9J406) | -0.044 | 0.09 | 0.045 | 0.012 | 0.051 | 0.022 | -0.03 | 0 | 0.023 | -0.038
14 | HMGB1 (UniProt P09429) | 0.056 | -0.002 | 0.03 | 0.064 | -0.03 | 0.108 | 0.026 | -0.021 | 0 | -0.011
15 | INTS8 (UniProt Q75QN2) | 0.035 | 0.044 | -0.072 | 0.049 | 0.021 | 0.003 | -0.009 | 0.067 | -0.035 | -0.029
16 | HDAC6 (UniProt Q9UBN7) | 0.078 | -0.016 | -0.06 | -0.034 | 0.042 | 0.031 | 0.024 | -0.01 | 0.034 | -0.027
17 | INTS7 (UniProt Q9NVH2) | -0.02 | -0.014 | -0.004 | -0.009 | -0.008 | -0.071 | 0.037 | 0.088 | 0.032 | -0.002
18 | GLB1 (UniProt P16278) | -0.006 | 0.03 | -0.026 | 0.023 | 0.003 | 0.03 | 0.017 | -0.016 | -0.011 | -0.022
19 | HSPBAP1 (UniProt Q96EW2) | 0.1 | 0.039 | 0.011 | 0.14 | 0.213 | -0.07 | 0.056 | 0.024 | -0.056 | 0.032
20 | GMIP (UniProt Q9P107) | -0.094 | -0.041 | -0.097 | -0.058 | 0.023 | -0.012 | -0.017 | 0.034 | -0.025 | -0.022
21 | HECTD3 (UniProt Q5T447) | -0.004 | 0.041 | -0.016 | -0.012 | 0.006 | 0.026 | 0.059 | 0.05 | 0.003 | 0.056
22 | ITPKA (UniProt P23677) | -0.005 | 0.045 | -0.064 | -0.001 | -0.002 | -0.026 | -0.001 | 0.044 | 0.021 | -0.027
